Several values for one entry are separate records, joined by “and”; a condition that tells them apart may be missing. Equal values may be shown once. Records with an inconclusive call do not appear. Activity calls are given as the source filed them. Calls come from the whole dose curve; as a rule, active = well fitted curve in the direction sought with a large enough effect; inconclusive = small, poorly fitted or top-dose-only effect, or another doubt; inactive = no such curve, though single readings can be large; an effect the other way counts as inactive or inconclusive.
Legend:
[1] = molecular target: Cellular tumor antigen p53 (Homo sapiens) (UniProt P04637); assay: Primary qHTS for small molecule compounds that upregulate eGFP-tagged delta133p53alpha (in N-terminal) cells. (AID 2060322); conditions: NCI-H358 eGFP-delta133p53alpha fluorescence, 24 h; activation: hits give high values; note: nearly all actives have a fitted effect of over 75% in size; note: potency is the fitted concentration of half-maximal effect;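 for activation: cells pre-induced with doxycycline then dosed without doxycycline; series mostly up to about 56 µM; 0% = DMSO vehicle and 100% = reference activator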
Cellular tumor antigen p53 (Homo sapiens), sequence (P04637 whole entry, looked up): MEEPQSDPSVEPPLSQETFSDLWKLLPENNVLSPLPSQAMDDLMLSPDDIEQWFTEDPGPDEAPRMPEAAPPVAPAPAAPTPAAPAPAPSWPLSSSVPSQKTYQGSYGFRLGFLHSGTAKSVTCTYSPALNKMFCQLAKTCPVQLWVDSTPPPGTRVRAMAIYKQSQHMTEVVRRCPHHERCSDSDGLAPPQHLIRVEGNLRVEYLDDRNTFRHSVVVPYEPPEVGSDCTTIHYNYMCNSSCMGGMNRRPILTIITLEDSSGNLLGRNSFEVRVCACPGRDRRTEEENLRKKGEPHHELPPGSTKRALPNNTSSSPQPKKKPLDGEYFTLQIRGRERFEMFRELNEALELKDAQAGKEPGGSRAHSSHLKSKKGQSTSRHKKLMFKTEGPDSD
How it was run: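 NCI-H358 cells pre-induced 24 h with 10 ng/ml doxycycline for eGFP-delta133p53alpha, plated dox-free and exposed 24 h at 37C to titrated compounds. Fixed, Hoechst-stained; gated GFP peak intensity by laser scanning cytometry, normalized to DMSO (0%) and 57.5 uM 5-azacytidine (100%).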

[2] = molecular target: Aldehyde dehydrogenase, mitochondrial (Homo sapiens) (UniProt P05091); assay: qHTS for Inhibitors of the Aldehyde Dehydrogenase Family (ALDH2) Primary screen (AID 2061308);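 note: plate controls were vehicle for no effect and reference inhibitor for full effect; nearly all actives have a fitted effect of over 55% in size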
[3] = molecular target: Retinaldehyde dehydrogenase 3 (Homo sapiens) (UniProt P47895); assay: qHTS for Inhibitors of the Aldehyde Dehydrogenase Family (ALDH1A3) Validation screen (AID 2061312); note: % is set by controls: 0 for no effect and ±100 for the full control effect; nearly all actives have a fitted effect of over 45% in size
[4] = molecular target: Retinaldehyde dehydrogenase 3 (Homo sapiens) (UniProt P47895); assay: qHTS for Inhibitors of the Aldehyde Dehydrogenase Family (ALDH1A3) Primary screen (AID 2061315);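 note: plate controls were DMSO vehicle for no effect and reference inhibitor for full effect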

O=C(O)c1cccc(S(=O)(=O)N2CCc3ccccc3C2)c1
inactive: activation [1] -7.64% | Potency [2] | Potency [3] | Potency [4]

Cc1ccccc1C(=O)Nc1ccc(C(=O)N2CCCC(N(C)C)c3ccccc32)cc1 (centres undefined)
active: Potency [1] 3.89 µM
inactive: Potency [2] | Potency [3] | Potency [4]

c1cc(OCCCN2CCCCC2)ccc1CN1CCCCC1
inactive: activation [1] 5.25% | Potency [2] | Potency [3] | Potency [4]

CNCCCC1(c2ccccc2)OC(C)(C)c2ccccc21 (centres undefined)
inactive: activation [1] -11.9% | Potency [2] | Potency [3] | Potency [4]

C[C@H](Nc1cc2c(-c3ccc4c(c3)OCO4)noc2cn1)c1ccccc1
inactive: activation [1] 4.77% | Potency [2] | Potency [3] | Potency [4]

CNC(=O)c1ccc2c(c1)CCO[C@H]2CCN1CCN(c2ccc(C(N)=O)cc2)CC1
inactive: activation [1] 8.11% | Potency [2] | Potency [3] | Potency [4]

CC(C)(C)C(=O)C(Oc1ccc(Cl)cc1)n1ccnc1 (centres undefined)
inactive: activation [1] -37.9% and -2.39% | Potency [2] | Potency [3] | Potency [4]

CN(C)[C@@H]1CCc2[nH]c3ccc(NC(=O)c4ccc(F)cc4)cc3c2C1
inactive: activation [1] 0.477% | Potency [2] | Potency [3] | Potency [4]

O=C(Nc1cccc(C(F)(F)F)c1)Nc1ccc(Br)cc1-c1nn[nH]n1
inactive: activation [1] -5.73% | Potency [2] | Potency [3] | Potency [4]

CNc1nc(NCc2ccc(NS(C)(=O)=O)cc2Cl)cc(-c2ccccn2)n1
inactive: activation [1] 7.64% | Potency [2] | Potency [3] | Potency [4]

COc1cccc(C(=O)N2CCN(C(=O)COc3cccc(C)c3)CC2)c1OC
inactive: activation [1] 4.77% | Potency [2] | Potency [3] | Potency [4]

From PubChem BioAssay (NCATS)
